About 1,300 (0.68%) of roughly 190,000 compounds were called active. No stated cut-off is given here; in the data, active means inhibition above about 50%; inactive means the rest. This excerpt belongs to a sample that is enriched for actives.
target: Mannose-6-phosphate isomerase (Homo sapiens) (UniProt P34949); test: MPI inhibition at elevated mannose 6-phosphate – biochemical, fluorescence intensity, high mannose 6-phosphate, primary screen (AID 1220); settings: recombinant PMI enzyme, coupled fluorescence intensity; at 20 µM; stronger effect = higher value
Sequence (P34949 whole entry, looked up): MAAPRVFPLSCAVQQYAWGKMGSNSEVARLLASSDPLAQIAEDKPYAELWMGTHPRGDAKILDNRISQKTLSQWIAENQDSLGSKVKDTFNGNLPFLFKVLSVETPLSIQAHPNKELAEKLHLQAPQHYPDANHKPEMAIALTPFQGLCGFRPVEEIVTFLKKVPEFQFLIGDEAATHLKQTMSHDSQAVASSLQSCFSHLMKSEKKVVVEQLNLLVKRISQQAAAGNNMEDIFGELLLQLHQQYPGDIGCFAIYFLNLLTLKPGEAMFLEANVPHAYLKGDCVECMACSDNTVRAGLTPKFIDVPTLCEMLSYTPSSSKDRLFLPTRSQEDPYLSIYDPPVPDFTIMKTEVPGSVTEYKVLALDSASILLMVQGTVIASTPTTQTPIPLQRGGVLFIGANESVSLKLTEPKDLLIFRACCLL

inhibition, inactive:
CC(=O)c1c(C)oc2c1C(=O)c1ccccc1C2=O -9.9%
C=CCNC1=C(Cl)C(=O)c2ccccc2C1=O 38.6%
Cc1ccc(-c2cc(C(=O)O)n(-c3ccc(S(N)(=O)=O)cc3)n2)cc1 -17.2%
c1ccc(CC2CCN(C3=Nc4cccc5cccc3c45)CC2)cc1 10.8%
CC(=O)Nc1ccc(OCC(O)CN2CCN(c3cc(Cl)ccc3C)CC2)cc1 (centres undefined) -2%
COc1ccc(-c2cn(-c3cccc(C)c3)c(=O)[nH]2)cc1OC -94.8%
COc1ccc(/C=N/Nc2nonc2N)cc1OC -6.6%
COc1cc(-c2nc3ccccn3c2/N=C/c2cc(OC)c(O)cc2Cl)ccc1O 41.9%
Cc1ccc(S(=O)(=O)N2CCCC2C(=O)Nc2nc3ccccc3s2)cc1 (centres undefined) 17.6%
CN(C)c1nc(N)nc(-c2nc3ccccc3s2)n1 6.8%
O=C(Nc1ccccc1)C1=C[C@@H](c2ccc(C(F)(F)F)cc2)C[C@@H](OCc2ccc(CO)cc2)O1 18%
Cc1nnc(SCc2nnc(-c3cccs3)o2)n1Cc1ccccc1 -7.3%
CN1/C(=C\C(=O)c2ccco2)c2ccccc2CC1(C)C -4.8%
O=C(OCc1cccnc1)C1=Cc2ccccc2OC1 -1.4%
O=C(CCN1CCN(S(=O)(=O)c2ccc(Br)cc2)CC1)Nc1ccccc1F -6.1%
S=C(Nc1ccc(N2CCOCC2)cc1)Nc1ccc2snnc2c1 41%
Nc1ccc(-c2ccc(N)c([N+](=O)[O-])c2)cc1[N+](=O)[O-] -2.3%
CCCCn1c(NCc2ccccc2NS(=O)(=O)c2ccc(C)cc2)nc2ccccc21 15.2%
CC[n+]1c(/C=C/N(C)c2ccccc2)oc2ccc(F)cc21 26.2%
Cc1c(NC(=O)Oc2ccccc2)sc(=S)n1C -4.6%
COCCCNC(=S)NNC(=O)c1ccc(S(=O)(=O)N2CCC(C)CC2)cc1 -5.4%
CCc1ccc(NC(=S)N2CCCCCCC2)cc1 -7.1%
CC(=O)Oc1c(C)cc(O)c2ccccc12 19.2%
COc1ccc(NC(=O)Cn2nc3n(c2=S)CCC3)cc1 2.7%
CN(C)C(=S)SCC(=O)NCc1ccc(F)cc1 10.8%
CCCn1nnc(NC(=O)c2ccc(OCC)c(Cl)c2)n1 2%
CC(C)C(=O)NC(=S)Nc1ccc(S(=O)(=O)NC(C)(C)C)cc1 -1.7%
CCOC(=O)C1CCN(c2c(NCc3ccc(C(=O)N(C)Cc4ccccc4)cc3)c(=O)c2=O)CC1 -6.2%
CCOC(=O)c1nn(-c2ccc(F)cc2)c(C)c1C(C)=O -0.1%
COc1cc(CN2CCC(C(=O)N3CCN(c4ccccc4F)CC3)CC2)ccc1O 13.4%
CCC(=O)N1c2ccccc2NC2=C(C(=O)CCC2)C1c1ccc(N(C)C)cc1 (centres undefined) 16.3%
Nc1ccc(NC(=O)c2ccco2)c(Cl)c1 -1.2%
CCCC(=O)N1c2ccccc2C(=C2SC(C(=O)OC)=C(C(=O)OC)S2)C(=S)C1(C)C 32.9%
CN(C)c1nc(OCCOC(=O)c2ccccc2)nc(N(C)C)n1 10%
O=C(CCN1C(=O)/C(=C/C=C/c2ccccc2)SC1=S)Nc1cccnc1 1.5%
Cc1nn(Cc2ccccc2Cl)c(C)c1NC(=O)CCCn1nc([N+](=O)[O-])c(Cl)c1C 0.3%
COc1cc([C@@H]2C[C@H]3CN(c4ccccc4)C(=O)[C@]34CCCN24)cc(OC)c1OC 3.7%
COC(=O)c1ccc(NC(=S)NC(=O)c2c(Cl)cnn2C)cc1 -3.2%
O=C(CCNC(=O)Cn1ccc2ccccc2c1=O)NCCCN1CCN(c2ccc(F)cc2)CC1 -5.7%
COC(=O)c1c(NC(=O)c2ccco2)sc(C(=O)N(C)C)c1C 1.2%
O=C(C1CCCCN1S(=O)(=O)c1ccccc1)N1CCN(Cc2ccccc2)CC1 (centres undefined) -3.3%
O=C(NC1CCCCC1)NC1CC2CCC(C1)N2C(=O)NCc1ccccc1 (centres undefined) -7.9%
COc1cc(C2CC(=O)N3CN(c4ccccc4C)CSC3=C2C#N)cc(OC)c1OC (centres undefined) 11.4%
CC1(C)CC(=O)C2=C(C1)NC(=O)NC2c1ccccc1 (centres undefined) -2.6%
COc1ccc(C(=O)N/C(=C/c2cccs2)c2nc3ccccc3[nH]2)cc1OC 3.9%
CC(=O)c1cccc(N2C(=NC(=O)C(C)C)SC3CS(=O)(=O)CC32)c1 (centres undefined) 10.5%
COCc1cc(CN2CCN(C)CC2)c(O)c2ncccc12 37.9%
COc1cc2c(C#N)c(N3CCN(C)CC3)nc(N)c2c(N)n1 34.6%
O=C(Nc1ccc(N2CCOCC2)c2nonc12)C1CCCC1 44.8%
COC(=O)C1=C(C)N(CCc2ccc(OC)c(OC)c2)C(=O)C1 -10.6%
COc1ccccc1NC(=O)c1ccccc1S(=O)(=O)c1ccccc1[N+](=O)[O-] 12.3%
O=C1C2C3C=CC(C4CC34)C2C(=O)N1/N=C/c1ccc(-c2ccc(F)cc2[N+](=O)[O-])o1 (centres undefined) 14.4%
CC(=O)N1CCCN(Cc2cn(-c3ccc(C)cc3)nc2-c2cccc(C)c2)CC1 9.1%
C/C(=C\C(=O)Nc1cc(C)on1)c1ccccc1 15.6%
CCOc1cc(N2CCOCC2)c(OCC)cc1NC(=O)CSc1nccc(C)n1 19.5%
CC1(CC(=O)N/N=C/c2ccc(OCc3ccc(Cl)cc3Cl)cc2)OCCCO1 10.6%
O=Cc1ccc(O)c(O)c1 -5%
COc1ccc(N(CC(=O)NCc2ccco2)S(=O)(=O)c2ccc(C)cc2)cc1 14.7%
O=C(O)c1cc(-c2ccccc2)n(-c2ccc(Cl)cc2)n1 -7.9%
CN(C)C(=S)Nc1ccc2ccccc2c1 3.2%
C/C(=N/Nc1nc(-c2ccccc2)cc(-c2ccccc2)n1)c1ccc(N)cc1 3.6%
CC(C)(C)NC(=O)C(c1ccc(OCC(N)=O)cc1)N(C(=O)c1cccnc1)C1CC1 (centres undefined) -7.4%
Cn1c(Cn2c(=O)sc3ccccc32)nnc1SCC(=O)NCC1CCCO1 (centres undefined) 2.5%
COc1ccccc1/C=C/C1=NC(=C\C=C/c2ccccc2)/C(=O)O1 0.5%
CC(C)CSc1n[nH]c(N)n1 -6.6%
COc1ccc(/C=N/NC(=O)c2ccncc2)cc1[N+](=O)[O-] -13.2%
CCN(CC)CCOC(=O)c1ccc(NC(=O)CNC(=O)C2CCCCC2)cc1 -12.4%
Cc1cc(C)nc(N2N=C(C(C)(C)C)CC2=O)n1 -15%
O=C(O)c1cc(NCc2c(F)cccc2Cl)ccc1N1CCOCC1 2.7%
COc1cc(OC)c(-c2nnc3n(CCc4ccccc4)c(=O)c4ccccc4n23)cc1OC 10.4%
NS(=O)(=O)c1cccc(NC(=O)CN2CCN(Cc3ccc4c(c3)OCO4)CC2)c1 10%
CCn1c(SCC(=O)N/N=C/C(C)=C/c2ccco2)nnc1-c1ccccc1 43.3%
Cc1cc(C)n(C(=O)CCCCCC(=O)n2nc(C)cc2C)n1 -6.2%
O=C(c1ccccc1)N(Cc1cccnc1)C1(C(=O)Nc2ccccc2)CCCCC1 -14%
CCCc1nc(N)c(C#N)c(-c2cccnc2)c1CC 9.6%
CC1=CC(=O)C=C(C)C1=NOC(=O)/C=C\c1ccccc1 22%
Clc1nssc1=Nc1ccccc1 36.5%
COC1CCCN(Cc2cn(C)nc2-c2ccc(Oc3ccccc3)cc2)C1 (centres undefined) 8.1%
CCCCNC(=O)N(C)c1nc2ccccc2s1 -3.1%

inhibition, active:
CC1(C)Cc2c(ccc3ccccc23)C2=C(C(=O)N3CCCC3)C(=O)C(=O)N21 56%
CC[n+]1ccc(C[n+]2ccccc2)c2ccccc21 97.1%
O=C1Nc2c(Br)cc(Br)cc2C1(O)N1CCOCC1 (centres undefined) 55.6%
COc1ccc(NC(=O)C(c2cc3c(cc2[N+](=O)[O-])OCO3)N(C)Cc2ccccc2)cc1 (centres undefined) 54.8%
CN1CCN(c2ccccc2NC(=O)c2sc3ccccc3c2Cl)CC1 62.3%
CC1CCC/C(=C\Nc2ccc(O)cc2)C1=O (centres undefined) 57.1%
CC(/C=N/NC(=O)CSc1nc2ccccc2n1C)=C\c1ccco1 58.6%
O=C(/C=C/c1ccc(-c2ccccc2[N+](=O)[O-])o1)c1ccco1 51.7%
CC(C(=O)N1CCCc2c1c(=O)oc1ccc(O)cc21)N1CCc2ccccc2C1 (centres undefined) 69%
Cc1ccc(NC2=C/C(=N\S(=O)(=O)c3cccs3)c3ccccc3C2=O)c(C)c1 50.1%
CC1=CC2(O)OCCN(CCO)C2=CC1=O (centres undefined) 57.4%
CCc1ccc(NC(=S)Nc2cccc3cnccc23)cc1 51.5%
CCCCn1c(NC(=O)c2ccccc2Cl)c(C#N)c2nc3ccccc3nc21 53.7%
CCOc1cc(N2CCOCC2)c(OCC)cc1NC(=O)Cc1ccc(OC)c(OC)c1 53.1%
Oc1ccc2ccccc2c1Br 52.5%
COCCNC(=O)c1ccc2c(c1)NC(=O)CS2 53.7%
CCCN(CCC)C(=S)NC(=O)c1ccc(Cl)cc1Cl 87.2%
Oc1ccc(NCc2cccc(OCc3ccccc3)c2)cc1 58.9%
Cc1ccc(-c2ccc(=O)n(CC(=O)NCCN3CCCCC3C)n2)cc1 (centres undefined) 60.7%
Cc1cc(C)c(S(=O)(=O)/N=C2/C=C(Sc3ncn[nH]3)C(=O)c3ccccc32)cc1C 90.3%

— PubChem BioAssay AID1220 (Sanford-Burnham Center for Chemical Genomics, 2008)
